Activity calls are given as the source filed them. Rule for the calls: active = hit-call score of the fitted dose curve at least 0.9, where 1 is the maximum; inactive = score below 0.9.
Read-out: growth arrest and DNA damage 45 (GADD45B), GADD45B (gene 4616)
Test: LTEA_HepaRG_GADD45B: Life Technologies and Expression Analysis (LTEA) Assay for growth arrest and DNA damage 45 (GADD45B) using HepaRG (AID 2283461)
Conditions: mRNA level, 48 h; actives raise or lower the signal
Experimental: LTEA_HepaRG is a cell based, multiplexed-readout assay that uses HepaRG, a human liver cell line, with measurements taken at 48 hours after chemical dosing on a 96-well plate.LTEA_HepaRG_GADD45B is one of 102 assay component(s) measured in the LTEA HepaRG cell culture assay. It is a marker of Cell proliferation, survival, death.Data from the assay component LTEA_HepaRG_GADD45B was analyzed into 1 endpoint. This assay endpoint, LTEA_HepaRG_GADD45B, was analyzed with bidirectional fitting relative to DMSO as the negative control and baseline of activity. Using a type of inducible reporter, measures of mRNA induction for gain or loss-of-signal activity can be used to understand regulation of transcription factor activity. To generalize the intended target to other relatable targets, this assay endpoint is annotated to the mutagenicity response intended target family, where the subfamily is Cell proliferation, survival, death.
A total of 1060 chemcials from the ToxCast library were tested in eight-point concentration-response experiments. Cell culture and cytotoxicity assays were conducted at Thermo Fisher Scientific's Custom Services facility (Madison, WI). A single lot of human HepaRG cells (Thermo Fisher Scientific, Frederick, MD) was used for the cell culture experiments. 96-well format collagen type I coated plates of human HepaRG cells were prepared using established methods. Briefly, cryopreserved HepaRG cells were thawed, plated at a density of approximately 100,000 cells/well in HepaRG Thaw, Plate, and General Purpose media (HPRG770, Thermo Fisher Scientific), and incubated for 48 hours. 0.5% DMSO was selected as vehicle control to balance the requisite need of DMSO in HepaRG cultures to maintain differentiation (for example, baseline metabolism, proportions of hepatocytes vs. cholangiocytes), while enabling further hepatic receptor pathway activation (for example, PXR and CAR) in response to chemical exposure. 48 hours after plating, the culture medium was replaced with HepaRG Serum-Free Incudtion Media. Cells were exposed to each test chemical in duplicate and maintained in CO2 incubators for another 48 hours. Chemical plates were thawed to room temperature and 200x concentrations of treatment groups were prepared. 8-point conentration-reponse curves were made with the highest exposure at 100 uM, followed by half-log dilutions, all in 0.5% DMSO. Each test plate contained variouse controls, induction positive controls (1mM phenobarbital), cytotoxicity positive controls ([…] aflatoxin B1), vehicle controls (0.5% DMSO), and total lysis controls (0.5% DMSO). Cell morphology images were taken using an Essen IncuCyte FLR automated microscope, with six 96-well plates imaged in about 24 minutes. Images were captured and exported and JPEG files. Spent culture media was transfered to black-well plates for the LDH assay, and remaining media was sorted at -80 C for later use. Cells were treated with RLT buffer and frozen until shipped for gene expression analysis. Total RNA was isolated from the cell suspension in 75 uL of Buffer RLT (Qiagen, Germantown, MD 20874) by Quintiles/Expression Analysis (Durham, NC) using a custom isolation procedure. Total RNA from each plate well was transferred to a preamplification plate. Fluidigm's 96.96 Dynamic ArrayTM (Fluidigm, Amsterdam, the Netherlands) technology was used for gene expression analyses by quantitative reverse transcription polymerase chain reaction (qRT-PCR, performed by Quintiles/Expression Analysis, Durham, NC)89. Standard TaqManTM Assays (Applied Biosystems/ThermoFisher Scientific, Foster City, CA) were used to assess the expression of 93 genes selected based on their selectivity and sensitivity to important hepatic receptors known to be modulated by environmental chemicals; importance in human hepatocyte functionality; and hepatotoxicity. […]

SMILES | outcome | AC50
Cc1ccccc1[N+](=O)[O-] | inactive | 
O=NN(c1ccccc1)c1ccccc1 | inactive | 
C=CC(=O)NCNC(=O)C=C |  | 50 µM (active)
CC(c1ccc(O)cc1)(c1ccc(O)cc1)c1ccc(O)cc1 |  | 35.9 µM (active)
Cc1cccc([N+](=O)[O-])c1 | inactive | 
C[C@]12CCC(=O)C=C1CC[C@@H]1[C@@H]2CC[C@]2(C)C(=O)CC[C@@H]12 | inactive | 
Cc1cccc(C)c1N | inactive | 
Cc1ccccc1CO[C@@H]1C[C@@]2(C(C)C)CC[C@]1(C)O2 | inactive | 
Clc1ccc(C(c2ccccc2Cl)C(Cl)(Cl)Cl)cc1 (stereo not given) | inactive | 
CCCCCCCCCc1ccc(O)cc1 | inactive | 
O=C(NC(=O)c1cc(F)c(F)cc1Cl)Nc1cc(F)ccc1N1CCC(C(=O)O)CC1 | inactive | 
CN(C)CCO | inactive | 
O=C(O)C(F)(F)C(F)(F)C(F)(F)C(F)(F)C(F)(F)C(F)(F)C(F)(F)C(F)(F)F |  | 16.8 µM (active)
c1ccc(-c2ccccc2)cc1 | inactive | 
c1cc2ccc3cccc4ccc(c1)c2c34 | inactive | 
CCC(C)(c1ccc(O)cc1)c1ccc(O)cc1 | inactive | 
O=C(N[C@H]1CN2CCC1CC2)c1cc2ccoc2cn1 | inactive | 
ClC1=C(Cl)[C@]2(Cl)[C@@H]3[C@@H](Cl)[C@H]4O[C@H]4[C@@H]3C1(Cl)C2(Cl)Cl | inactive | 
CN(C)c1nc(=O)n(C2CCCCC2)c(=O)n1C | inactive | 
NS(=O)(=O)C(F)(F)C(F)(F)C(F)(F)C(F)(F)C(F)(F)C(F)(F)C(F)(F)C(F)(F)F |  | 20.9 µM (active)

SMILES | outcome | AC50
CC(C)(c1ccccc1)c1ccc(O)cc1 | inactive | 
C[C@]12CCC(=O)C=C1CC[C@@H]1[C@@H]2CC[C@@]2(C)[C@H]1CC[C@]2(C)O | inactive | 
Cc1cc(O)ccc1Cl | inactive | 
Oc1ccc(Cl)cc1Cl | inactive | 
CCSC(=O)N(CC)C1CCCCC1 | inactive | 
O=C(O)C(F)(F)C(F)(F)C(F)(F)C(F)(F)C(F)(F)F | inactive | 
O=C(NC(=O)c1c(F)cccc1F)Nc1cc(Cl)c(OC(F)(F)C(F)F)c(Cl)c1 | inactive | 
Cc1cc2c3c(c1)C(c1ccccc1)=N[C@@H](NC(=O)c1ccncc1)C(=O)N3CC2 | inactive | 
Cc1ccccc1O | inactive | 
CO/C=C(/C(=O)OC)c1ccccc1COc1cccc(C(F)(F)F)n1 |  | 24.7 µM (active)
CCOCCOC(C)=O | inactive | 
C1CC2OC2CC1C1CO1 (stereo not given) | inactive | 
C=CC(N)=O | inactive | 
Cc1ccc(O)c(C)c1 | inactive | 
O=S(=O)(O)C(F)(F)C(F)(F)C(F)(F)C(F)(F)C(F)(F)C(F)(F)F | inactive | 
CCOP(=S)(OCC)SCSC(C)(C)C | inactive | 
CCOC(=O)C(O)(c1ccc(Cl)cc1)c1ccc(Cl)cc1 | inactive | 
Oc1c(Cl)c(Cl)c(Cl)c(Cl)c1Cl |  | 15 µM (active)
Cc1cc(-c2ccc(N)c(C)c2)ccc1N |  | 50 µM (active)
CCNc1nc(NC(C)C)nc(SC)n1 | inactive | 
